# PAFAH1B3 inh: inhibitors of human PAFAH1B3; Q15102; hit rate 0.28% among 340,000; recombinant PAFAH1B3, FP-rhodamine probe, fluorescence polarization; inhibition, % at 3.39 µM;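 active = inhibition above the screen-wide average of all tested compounds plus 3 SD, cut at about 25% in these data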;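 note: 0% = enzyme with DMSO only and 100% = wells lacking PAFAH1B3 protein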
# Target sequence (Q15102 whole entry, looked up): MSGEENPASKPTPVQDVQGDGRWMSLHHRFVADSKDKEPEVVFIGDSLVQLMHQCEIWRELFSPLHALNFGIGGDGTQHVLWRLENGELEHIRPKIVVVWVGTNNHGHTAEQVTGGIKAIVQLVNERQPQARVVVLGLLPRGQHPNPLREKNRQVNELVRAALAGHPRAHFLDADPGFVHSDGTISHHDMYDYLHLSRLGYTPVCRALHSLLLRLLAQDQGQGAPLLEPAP
# PAFAH2 inh: PAFAH2 (human) inhibition; recombinant PAFAH2, FP-rhodamine activity probe, fluorescence polarization; hit rate 0.99% among 340,000; inhibition, % at 3.39 µM; Q99487;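 active = inhibition above the mean over all tested compounds plus 3 SD, cut at about 30% in these data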;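 note: inhibitors block probe labeling of enzyme so polarization drops; 0% = enzyme with DMSO and 100% = wells lacking PAFAH2 protein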
# rCAG RNA binder: molecules binding r(CAG) RNA repeats | r(CAG) RNA repeat, TO-PRO-1 dye displacement fluorescence | inhibition, % at 3 µM | hit rate 1.3% among 370,000 | AID 651821;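 active = inhibition above the plate cutoff, the mean of all test compounds on that plate plus 3 SD, cut at about 35% in these data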;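 note: 0% = DMSO alone and 100% = 100 µM mitoxantrone as full dye displacement; higher means more dye released from RNA so lower well fluorescence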
# PAFAH1B2 FP inh: inhibitors of human PAFAH1B2. inhibition, % at 3.39 µM. AID 492953. recombinant PAFAH1B2, FP-rhodamine activity probe, fluorescence polarization. P68402. hit rate 1.2% among 340,000;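 active = inhibition above the mean of all tested compounds plus 3 SD, cut at about 24% in these data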;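 note: 0% = enzyme with DMSO and 100% = wells lacking PAFAH1B2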
# ZTA counter: ZTA (EBV) inhibition in EBNA-1 counter-screen; P03206; ZTA-DNA binding, fluorescence polarization; inhibition, % at 11 µM; hit rate 0.15% among 320,000; AID 2234; in the data active = inhibition above about 33%
# Target sequence (P03206 whole entry, looked up): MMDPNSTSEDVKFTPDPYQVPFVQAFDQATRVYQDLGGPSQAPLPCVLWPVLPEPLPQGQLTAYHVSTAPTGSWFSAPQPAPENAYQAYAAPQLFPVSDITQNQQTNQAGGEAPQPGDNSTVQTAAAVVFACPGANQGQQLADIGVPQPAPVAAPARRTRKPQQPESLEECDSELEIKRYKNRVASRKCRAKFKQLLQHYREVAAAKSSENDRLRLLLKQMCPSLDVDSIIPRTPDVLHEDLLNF
# EBNA-1 inh: blocks EBNA-1 binding to DNA; EBNA-1 DNA binding, fluorescence polarization; inhibition, % at 14.8 µM; hit rate 0.34% among 300,000; AID 1950; in the data active = inhibition above about 28%
# PAFAH2 FP conf: confirmation of human PAFAH2 inhibitors. shares compounds with PAFAH2 inh. recombinant PAFAH2, FP-rhodamine activity probe, fluorescence polarization. inhibition, % at 3.39 µM. hit rate 65% among 2,300. AID 493030;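 active = mean inhibition over three repeats above a set limit taken from the earlier primary screen, cut at about 30% in these data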;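 note: inhibitor blocks binding of rhodamine activity probe so polarization falls; 0% = enzyme with DMSO and 100% = wells lacking PAFAH2 protein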
# Numbers without * were called inactive; x = no result given. Most compounds without a hit are left out; they make up all but 2.9% or so of the library.
SMILES,PAFAH1B3 inh,PAFAH2 inh,rCAG RNA binder,PAFAH1B2 FP inh,ZTA counter,EBNA-1 inh,PAFAH2 FP conf
CC(=NNC(=O)CSc1nnc(-c2ccccc2)n1-c1ccccc1)c1cccc([N+](=O)[O-])c1,x,x,2,x,x,x,x
O=C(COC(=O)c1ccccc1C(=O)N1CCN(c2ccccc2)CC1)Nc1ccccc1,11,63*,-16,5,-15,2,60*
N#CC1(NC(=O)COC(=O)c2ccccc2[N+](=O)[O-])CCCCC1,4,69*,1,2,8,-6,74*
CN1C2CCC1CC(NC(=O)c1cccc(C(F)(F)F)c1)C2 (stereo not drawn),18,32*,-2,21,4,5,-2
c1ccc(-c2nnc3sc(C4CCCCC4)nn23)cc1,x,x,-1,x,x,x,x
O=C(COC(=O)c1c(F)cccc1Cl)NC1CCCC1,0,37*,1,1,-21,-2,12
O=C(NCc1ccccc1)[C@@H]1CCCN1C(=O)[C@H]1CCCN1C(=O)c1cccc2ccccc12,x,x,2,x,x,x,x
O=C(COC(=O)c1c(F)cccc1Cl)NCC1CCCCC1,13,60*,-2,3,x,x,43*
CCOc1ccc(S(=O)(=O)/N=C(/Nc2ccc(C(C)=O)cc2)c2ccccc2)cc1,9,57*,3,-1,x,x,41*
Cc1cc(NC(=O)COC(=O)C2CC2)ccc1Br,-3,77*,3,-2,-1,x,74*
N#CC1=C2SCN(c3ccccc3)CN2C(=O)CC1c1cccs1 (stereo not drawn),5,2,28,5,-10,-7,x
O=C(CSc1nnc(NC(=O)c2ccc(F)cc2F)s1)NC1CCCC1,1,0,1,5,5,0,x
CCC1C(c2ccccc2)=CCC(C(=O)O)C1C (stereo not drawn),2,16,4,4,x,x,x
O=C(COC(=O)/C=C/c1ccco1)NCCc1ccccc1,12,32*,-2,2,4,-6,21
CCCNC(=O)COC(=O)/C=C/c1ccc(C)o1,5,40*,-2,3,1,-1,37*
CC(C)Oc1ccc(/C=N/NC(=O)c2ccc(N(Cc3ccccc3)S(C)(=O)=O)cc2)cc1,4,-3,2,2,-1,5,x
Cc1ccc(C(=O)Oc2ccc(Br)cc2C(=S)N2CCOCC2)cc1,4,32*,-2,4,-3,-18,33*
N#Cc1ccc(NC(=O)COC(=O)c2ccc(F)c(S(=O)(=O)N3CCOCC3)c2)cc1,10,48*,3,1,6,x,39*
O=C(COC(=O)c1ccc(F)cc1F)Nc1cccc(S(=O)(=O)N2CCOCC2)c1,-8,34*,0,3,x,x,35*
O=C(NCC1CCCO1)C(Cc1ccccc1)N1C(=O)C2C3C=CC(C4CC34)C2C1=O (stereo not drawn),5,43*,-1,2,1,8,26
O=C(CSc1nnc(-c2ccccc2F)n1C1CC1)Nc1cccnc1Cl,0,-7,-1,1,12,9,x
O=C(COC(=O)/C=C/c1cccc(F)c1)NC1CCCCCC1,8,82*,0,6,x,x,80*
O=C(CSc1cccc[n+]1[O-])C12CC3CC(CC(C3)C1)C2,4,48*,-2,6,-18,-2,46*
Cn1cnc2c(cnn2-c2ccccc2)c1=O,3,-4,1,4,-8,-6,x
CCN(CC)S(=O)(=O)c1ccc(/C=C/C(=O)OCC(=O)Nc2cccnc2Cl)cc1,8,67*,2,0,-5,x,55*
SMILES,PAFAH1B3 inh,PAFAH2 inh,rCAG RNA binder,PAFAH1B2 FP inh,ZTA counter,EBNA-1 inh,PAFAH2 FP conf
CCC(=O)Nc1cccc(-c2nc3ccc(C)cc3o2)c1,4,0,6,-1,-20,-8,x
CC1CCN(C(=O)COC(=O)c2ccc3c(c2)OCO3)CC1,6,39*,-3,-5,-2,-17,19
CCN(CC)S(=O)(=O)c1cccc(NC(=O)COC(=O)C2CC3C=CC2C3)c1 (stereo not drawn),-3,38*,-1,3,10,11,26
COc1ccccc1/C=C/C(=O)OCC(=O)Nc1nnc(-c2ccccc2)o1,5,4,30,-5,x,x,x
CC(=O)N1CCN(S(=O)(=O)c2cccc(C(=O)OCC(=O)Nc3c(Cl)cccc3C(F)(F)F)c2)CC1,2,44*,1,4,x,x,32*
CC(=O)Oc1ccccc1/C=C/c1nc2ccccc2c(=O)o1,5,86*,16,4,-11,-9,70*
N/C(Cc1ccc([N+](=O)[O-])cc1)=N\OC(=O)c1ccc2ccccc2c1,8,62*,14,0,-15,-1,54*
N#Cc1ccc(/C=C2\CC3(OC(=O)c4ccco4)CCCN2C3)cc1 (stereo not drawn),x,x,1,x,x,x,x
O=C1CCCN1C(=O)CSc1nnnn1-c1ccccc1,6,37*,1,12,2,x,31*
CC(C)(C)C(=O)NC1CCCCN(Cc2cccc(C(F)(F)F)c2)C1=O (stereo not drawn),x,x,-1,x,x,x,x
Cc1cc(-c2cccc([N+](=O)[O-])c2)nc2ccccc12,0,-5,4,-1,9,3,x
Cc1cccc(C)c1NC(=O)COC(=O)c1ccc(N2CCCC2)c([N+](=O)[O-])c1,-3,63*,3,-1,-9,9,59*
O=C(NCc1ccncc1)C(=O)NCC1OCCN1S(=O)(=O)c1cc(F)ccc1F (stereo not drawn),-4,-1,5,0,-13,-11,x
CCC(CO)Nc1cccc2c1S(=O)(=O)N(Cc1cn(Cc3cccc(F)c3)nn1)Cc1ccccc1O2 (stereo not drawn),x,x,2,x,x,x,x
C=CCN1[C@@H](Cc2ccccc2)COc2cc(F)ccc2S1(=O)=O,x,x,0,x,x,x,x
CC(C)(C)c1ccc(CC(=O)N2CCC2(C)C(=O)NS(=O)(=O)c2ccc3c(c2)CCO3)cc1 (stereo not drawn),x,x,24,x,x,x,x
c1ccc(NCCc2ccccn2)cc1,5,6,3,4,x,x,x
Cc1cccc(C(=O)OCC(=O)NCc2cccs2)c1,3,41*,-2,-4,-10,7,29
O=C(COC(=O)c1cccc(S(=O)(=O)N2CCc3ccccc32)c1)NCc1ccco1,8,33*,2,5,-7,5,20
Cc1ccc(/C=C/C(=O)OCC(=O)NCc2ccccc2)o1,-6,52*,-9,1,x,x,40*
